Compound activity (PubChem)
KB-3-1 tox = qHTS assay for MDR1-selective chemotherapeutics: Primary screen using the parental adenocarcinoma cell KB-3-1; Potency, µM (series often up to 46.1 µM), most hits filed as cytotoxic; 400,000 tested, 1.4% active; KB-3-1 viability, CellTiter-Glo ATP luminescence, 72 h; AID 1347075, 2019; also: nearly all actives have a fitted effect of over 60% in size
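KB-3-1 cells, DMEM (no phenol red) + 10% FBS; compound by pin transfer, 72 h, 37 °C. Readout: CellTiter-Glo luminescence after 10 min. Data normalized, curve-fitted.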
HT1080 IDH1KD tx = qHTS for induction of synthetic lethality in tumor cells producing 2HG: qHTS for the HT-1080-IDH1KD cell line; HT-1080 IDH1 knockdown viability, ATP luminescence, 48 h; Potency, µM (series often up to 46.1 µM), hits mostly cytotoxic; 360,000 tested, 2% active; AID 686971, 2013
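After a 2 h attachment period, IDH1KD HT-1080 cells took pin-transferred compound for 48 h at 37 °C; ATP-based luminescence after 10 min room-temperature reagent incubation reported viability.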
SW480 rerep = A quantitative high throughput screen for small molecules that induce DNA re-replication in SW480 colon adenocarcinoma cells; 340,000 tested, 1.8% active; SW480 DNA re-replication, Hoechst DNA content imaging, 48 h; Potency, µM (doses to about 46.1 µM), actives largely listed as activators; also: nearly all actives have a fitted effect of over 55% in size
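Cells (250 per well) received 23 nL compound or DMSO by pin tool and were kept 48 hr at 37 C, 5% CO2. Nuclei were then stained with Hoechst for 40 min and scanned for DNA content.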
HT1080NT lethal = qHTS for induction of synthetic lethality in tumor cells producing 2HG: qHTS for the HT-1080-NT fibrosarcoma cell line; HT-1080-NT fibrosarcoma viability, CellTiter-Glo ATP luminescence, 48 h; Potency, µM (highest dose often 46.1 µM), most hits filed as cytotoxic; 360,000 tested, 1.6% active; AID 686970, 2013;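 also: NT is the 2HG producing partner of a matched IDH1 knockdown line; nearly all actives have a fitted effect of over 55% in size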
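Read-out is CellTiter-Glo luminescence after 10 minutes at room temperature, following 48 hours' compound treatment of HT-1080-NT cells (750 cells/well, RPMI, 5% FBS, 37 degrees C).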
MCF10A rerep = A quantitative high throughput screen for small molecules that induce DNA re-replication in MCF 10a normal breast cells. 350,000 tested, 2.9% active. AID 624296, 2012. Potency, µM (series often up to 46.1 µM), usual class: activators. MCF 10A DNA re-replication, Hoechst nuclear intensity, 48 h; also: nearly all actives have a fitted effect of over 50% in size
KB-V1 MDR tox = qHTS assay for MDR1-selective chemotherapeutics: Primary screen using the drug-selected MDR subline cells KB-V1; Potency, µM (highest dose often 46.1 µM), actives largely listed as cytotoxic; KB-V1 MDR cells viability, CellTiter-Glo, 72 h; 400,000 tested, 3.4% active; also: nearly all actives have a fitted effect of over 60% in size
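KB-V1 cells (P-gp-expressing MDR subline of KB-3-1) in phenol-red-free DMEM with 10% FBS were exposed to library compounds over a concentration series for 72 h at 37 degrees C. Viability read by CellTiter-Glo luminescence; concentration-effect curves fitted after normalization.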
Hits are given with their value; i = inactive; ? = inconclusive; nt = no result given; [ ] = dose if it differs, or a comment. Rows were chosen to be rich in hits. Some 8% of all compounds tested hit in one or more screens of this group. Calls follow the shape of the dose curve; as a rule, active = well fitted curve in the direction sought with a large enough effect; inconclusive = small, poorly fitted or top-dose-only effect, or another doubt; inactive = no such curve, though single readings can be large; an effect the other way counts as inactive or inconclusive.

SMILES	KB-3-1 tox	HT1080 IDH1KD tx	SW480 rerep	HT1080NT lethal	MCF10A rerep	KB-V1 MDR tox
CCCCSc1nc(SCC(=O)NCc2ccco2)c2c3c(sc2n1)COC(C)(CC)C3 (stereo not given)	i	i	i	i	i	i
O=C(c1cnc(N2CCOCC2)c2ccccc12)N1CCN(c2ccccc2)CC1	i	nt	nt	nt	nt	i
CCOc1cccc(CNC(=O)c2ccc(N3CCCC3)c(NC(=O)NCc3ccc(F)cc3)c2)c1	i	nt	nt	nt	nt	i
CCc1ccc(S(=O)(=O)/N=C2\C=C(Nc3cccc(C(=O)O)c3)C(=O)c3ccccc32)cc1	i	7.3µM	i	8.2µM	?	i
O=S(=O)(Nc1ccc(O)c2ccccc12)c1cccs1	?	21µM	?	26µM	?	?
COc1ccc(-c2nnc(CSc3nc4ccccc4c(=O)n3C)o2)cc1OC	i	i	i	i	i	3.66µM
COc1cc(OC)c(-c2oc3ccccc3c(=O)c2O)c(OC)c1	8.2µM	?	16µM	?	?	?
c1ccc(CCn2c(C3CC3)nc3ccccc32)cc1	i	i	i	?	?	20.6µM
CC(C)OC(=O)c1c(NC(=O)C2c3ccccc3Oc3ccccc32)sc2c1CCCC2	i	nt	nt	nt	nt	i
Cc1cccc(-n2c(-c3ccccc3)cn3c4c(=O)[nH]c(=O)n(C)c4nc23)c1	i	nt	nt	nt	nt	?
Cc1csc2nc(O)c(C(=O)NC3CCCCCC3)c(=O)n12	i	i	i	i	i	?
CCOC(=O)C1CCN(C(=O)Cn2ncc3c4ccccc4n(Cc4ccc(F)cc4)c3c2=O)CC1	i	nt	nt	nt	nt	i
Cc1onc(-c2c(F)cccc2Cl)c1C(=O)Nc1ccc(S(=O)(=O)N2CCOCC2)cc1	i	i	i	i	i	i
Cc1cc(Cl)ccc1OCC(=O)Nc1ccccc1CO	i	i	i[9.22 µM]	i	i	?
COc1ccc(CCn2c(-n3nc(C)cc3C)nc3c2c(=O)[nH]c(=O)n3C)cc1	i	?	?	?	1.6µM	1.6µM
COc1ccc(C(=O)NC(C)c2ccccc2)cc1Br (stereo not given)	i	i	i	i	i	i
Cc1c(Cl)cccc1N/C(SCC(=O)N1CCCCCC1)=C(/C#N)c1nc2ccccc2s1	21µM	i	15µM	i	?	15µM
COc1ccc(-n2nc3ccccc3n2)cc1	i	i	i	i	i	?
CC(=O)Nc1c(O)cc(Br)c2nonc12	i	nt	nt	nt	nt	?
NC(=O)N/N=C/c1cn(-c2ccccc2)nc1-c1cccnc1	i	i	i	i	i	i
Cc1cccn2c(=O)c3cc(C(=O)NC4CCCC4)n(C)c3nc12	10µM	?	4.6µM	?	13µM	i
O=S(=O)(c1ccc(F)cc1)N(CC(O)Cn1c2ccccc2c2ccccc21)c1ccccc1 (stereo not given)	i	nt	nt	nt	nt	i
CCc1nn2c(-c3ccco3)ccnc2c1-c1ccc(F)cc1	i	nt	nt	nt	nt	?
COc1ccc(Cl)cc1-n1cc(-c2ccccc2)nc1SCC(=O)Nc1ccc(C)cc1	i	nt	nt	nt	nt	i
c1cncc(-c2nc(NCCCN3CCOCC3)c3c4c(sc3n2)CCC4)c1	?	?	i	18.4µM	i	i
SMILES	KB-3-1 tox	HT1080 IDH1KD tx	SW480 rerep	HT1080NT lethal	MCF10A rerep	KB-V1 MDR tox
Cc1ccc(-n2c(-c3cccc(C)c3)n[nH]c2=S)cc1	i	10µM	?	?	21µM	i
Cc1[nH]nc(-c2ccc(OCc3cnn(-c4ccccc4)c3)cc2O)c1Oc1ccc(F)cc1	?	?	i	?	?	i
CN(C)Cc1nc2ccccc2c(=O)n1Cc1nc(-c2cccc([N+](=O)[O-])c2)cs1	i	?	i	i	i	?
CC1CCN(C2=NC(=O)/C(=C/c3cn(-c4ccccc4)nc3-c3cccc(S(=O)(=O)N(C)C)c3)S2)CC1	i	i	20.6µM	i	i	i
COc1cc2c(c(OC)c1CC=C(C)C)C[C@H](c1ccc(O)cc1O)CO2	i	i	i	i	16µM	i
O=C(OCC(=O)N1CCOCC1)C(c1ccccc1)c1ccccc1	i	i	?	i	i	21µM
COc1ccc(Cl)cc1NC(=O)CN1c2ccccc2S(=O)(=O)c2ccccc21	i	nt	nt	nt	nt	i
O=C1CCC/C1=C\c1ccccc1	i	i	i	i	i	i
Cc1cc(Br)c(OCc2ccc(C(=O)N/N=C/c3ccc[nH]3)cc2)c(Br)c1	2.6µM	1µM	3.7µM	0.82µM	?	?
COc1cc(OC)c(NS(=O)(=O)c2c(C(=O)N3CCCCCC3)c(C)n(C)c2C)cc1Cl	i	nt	nt	nt	nt	i
CN(C)/C=C/C(=O)c1cnc(-c2cccc(Cl)c2)s1	i	i	i	i	0.65µM	i
CCc1ccc2c(c1)-c1ccccc1S(=O)(=O)N2CC(=O)N1CCC(C)CC1	i	nt	nt	nt	nt	i
CCOC(=O)c1cnc(-n2nc(C)cc2C)nc1NC(C)c1ccccc1 (stereo not given)	?	i	i	i	i	1.03µM
CC(C)(C)c1ccc(/C=N/NC(=S)NC2CCCCC2)cc1	?	?	?	i	16µM	?
CNc1nc(NCc2ccc(N(C)C)cc2)c2sccc2n1	i	?	nt	?	nt	i
O=[N+]([O-])c1ccc(OCC2CC(c3ccccc3)=NO2)cc1 (stereo not given)	i	i	16µM	i	?	i
CCOc1ccc(C(=O)COC(=O)c2cc([N+](=O)[O-])ccc2N2CCOCC2)cc1	?	?	4.1µM	?	?	?
CC(=O)c1ccc(NC(=O)NC2CCCc3ccccc32)cc1 (stereo not given)	i	i	?	i	i	i
COc1ccccc1Nc1nc(Cl)c(C=O)s1	i	i	i	i	21µM	i
C#CCOc1c(Br)cc(C2C(C(=O)OC)=C(C)NC3=C2C(=O)c2ccccc23)cc1OCC (stereo not given)	4.6µM	nt	nt	nt	nt	?
CC[n+]1cccc(Br)c1	i	nt	nt	nt	nt	i
O=C(CN1CCN(c2cccc(Cl)c2)CC1)NC1CCCc2ccccc21 (stereo not given)	i	i	i	?	20.6µM	i
COc1cc(-c2oc3ccc(C)cc3c(=O)c2O)cc(OC)c1OC	?	nt	nt	nt	nt	23µM
O=C1CCc2cc(S(=O)(=O)Nc3cccc(B(O)O)c3)ccc2N1	i	nt	nt	nt	nt	i
